Results filed as inconclusive are left out. Unmarked numbers belong to inactive results. Activity calls are given as the source filed them. Calls follow the shape of the dose curve; as a rule, active = well fitted activation curve with a large enough effect; inconclusive = small, poorly fitted or top-dose-only effect, or effect the other way; inactive = flat fitted curve, though single readings scatter.
Experiment: Cellular Toxicity (caspase-3) NIH 3T3 (AID 666);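 also: caspase signal read after 16 h compound exposure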
Conditions: NIH 3T3 caspase-3 activation, apoptosis/toxicity, 0% DMSO, 100% is 100 µM tamoxifen; series mostly up to 92.2 µM; caspase-3 activation: at the top concentration
Excerpt: NIH Chemical Genomics Center [NCGC]
NIH Molecular Libraries Screening Centers Network [MLSCN]
National Institutes of Environmental Health Sciences [NIEHS]
National Toxicology Program [NTP]
We have developed a 1536-well cell-based assay for quantitative high throughput screening (qHTS) against a number of cell lines to determine in vitro caspase 3/7 of small molecules. This particular assay uses the NIH 3T3 cell line which is derived from mouse fibroblasts.
NCGC Assay Protocol Summary:
The Caspase-Glo 3/7 assay (Promega) is a homogeneous method to measure caspase-3 and caspase-7 activities in cultured cells. The quantitation of caspase 3/7 activity is based on the cleavage of a peptide-aminoluciferin substrate. After caspase cleaves the substrate the free aminoluciferin is liberated and serves as the substrate of luciferase, which generates the light. The luminescent signal is proportional to amount of caspase 3/7 activity present.
Using the Caspase-Glo 3/7 assay, the amount of caspase 3/7 activity was measured in the NIH 3T3 cell line with complete culture medium following compound treatment for 16 hours. The assay was performed in opaque white 1536-well plates. In the screen, tamoxifen and doxorubicin were used as positive controls. Library compounds were measured for their ability to cause the activation of caspase 3/7 in the cell line, as reflected by an increase in luminescence signal, in a concentration-dependent manner. Data were normalized to the controls for basal activity (DMSO only) and 100% stimulation (100 uM tamoxifen). AC50 values were determined from concentration-response data modeled with the standard Hill equation.
qHTS protocol for caspase 3/7 assay in NIH 3T3 cells
[Step] [Parameter] [Value] [Description]
1. Reagent; 5 uL; 1000 NIH 3T3 cells/well
2. Time; 5 hr; 37 °C incubation
4. Controls; 23 nL; Tamoxifen 0.23 uM to 100 uM & Doxorubicin 7.0 pM to 100 uM
5. Time; 16 hr; 37 °C incubation
6. Reagent; 5 uL; Caspase-Glo 3/7 reagent
7. Time; 20 min; Room Temperature
8. Detection; Luminescence; Viewlux plate reader
Keywords: caspase 3/7, apoptosis, NIH 3T3 cell line, luminescence, NTPHTS, NTPHTS_NCGC, NIEHS, EPA, DSSTox, MLSMR, MLSCN, NIH Roadmap, qHTS, NCGC

| Structure (SMILES) | caspase-3 activation [%] | outcome |
| --- | --- | --- |
| C=C1C(CCl)(CCl)C2(Cl)C(Cl)C(Cl)C1(Cl)C2(Cl)Cl (stereo unspecified) | 22.1 | – |
| c1ccc2ccccc2c1 | 4.07 | – |
| Cc1ncc[nH]1 | 1.39 | – |
| OCc1ccccc1 | -2.73 | – |
| CC/C=C\C/C=C\C/C=C\CCCCCCCC(=O)O | 8.69 | – |
| O.O.O.O.O.O.O.O=S(=O)([O-])[O-].[Co+2] | -8.62 | – |
| NC(N)=O | -2.35 | – |
| CO/N=C(/C(=O)N[C@@H]1C(=O)N2C(C(=O)O)=C(COC(N)=O)CS[C@H]12)c1ccco1 | -3.69 | – |
| CC(C)(C)CC(C)(C)c1ccc(OCCO)cc1 | -4.09 | – |
| Cc1ccc(S(=O)(=O)O)cc1C | 5.04 | – |
| CC1=CC(=O)NS(=O)(=O)O1 | -4.57 | – |
| OCC(O)CO | – | inactive |
| CC1=CCC2CC1C2(C)C (stereo unspecified) | -3.99 | – |
| CCCCC | -5.34 | – |
| CC(C)O | -2.05 | – |
| OB(O)O | -3.42 | – |
| CC[C@H]1OC(=O)[C@H](C)[C@@H](O[C@H]2C[C@@](C)(OC)[C@@H](O)[C@H](C)O2)[C@H](C)[C@@H](O[C@@H]2O[C@H](C)C[C@H](N(C)C)[C@H]2O)[C@](C)(O)C[C@@H](C)CN(C)[C@H](C)[C@@H](O)[C@]1(C)O | -3.57 | – |
| C/C=C/C=C/C(=O)O | 2.71 | – |

| Structure (SMILES) | caspase-3 activation [%] | outcome |
| --- | --- | --- |
| C[C@H](CCC(=O)O)[C@H]1CC[C@H]2[C@@H]3CC[C@@H]4C[C@H](O)CC[C@]4(C)[C@H]3C[C@H](O)[C@]12C | -5.07 | – |
| COC(=O)c1ccccc1O | 0.45 | – |
| [O-][N+](=Nc1ccccc1)c1ccccc1 | -7.63 | – |
| CO | -1.67 | – |
| C[C@H](CCC(=O)O)[C@H]1CC[C@H]2[C@@H]3[C@H](O)C[C@@H]4C[C@H](O)CC[C@]4(C)[C@H]3C[C@H](O)[C@]12C | -0.648 | – |
| Oc1cccc(O)c1O | -8.58 | – |
| O=P(O)(O)O | -1.9 | – |
| CCOC(C)OCC | -2.49 | – |
| Nc1nccs1 | 0.167 | – |
| Oc1ccc(/C=C/c2cc(O)cc(O)c2)cc1 | -26 | – |
| ClC(Cl)Cl | -0.183 | – |
| OC[C@H]1O[C@@H]2O[C@H]3[C@H](O)[C@@H](O)[C@@H](O[C@H]4[C@H](O)[C@@H](O)[C@@H](O[C@H]5[C@H](O)[C@@H](O)[C@@H](O[C@H]6[C@H](O)[C@@H](O)[C@@H](O[C@H]7[C@H](O)[C@@H](O)[C@@H](O[C@H]1[C@H](O)[C@H]2O)O[C@@H]7CO)O[C@@H]6CO)O[C@@H]5CO)O[C@@H]4CO)O[C@@H]3CO | -2.22 | – |
| C[C@H]1O[C@@H](O[C@H]2[C@@H](O)C[C@H](O[C@H]3[C@@H](O)C[C@H](O[C@H]4CC[C@@]5(C)[C@H](CC[C@@H]6[C@@H]5C[C@@H](O)[C@]5(C)[C@@H](C7=CC(=O)OC7)CC[C@]65O)C4)O[C@@H]3C)O[C@@H]2C)C[C@H](O)[C@@H]1O | -3.49 | – |
| NCCN | 0.712 | – |
| CCCCO | – | inactive |
| OCl | 0.37 | – |
| Nc1ncnc2c1ncn2[C@H]1CC[C@@H](CO)O1 | 4.13 | – |
| O=c1n(CC2CO2)c(=O)n(CC2CO2)c(=O)n1CC1CO1 (stereo unspecified) | 13.5 | – |

Source: PubChem BioAssay (NCATS)
